Assay [1] in a line: NCI Yeast Anticancer Drug Screen. Data for the rad50 strain (AID 155).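 Note: 0% = growth of vehicle-only cultures of the same strain.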 To be noted: S. cerevisiae rad50 strain growth inhibition, hits give high values. The gist of the method: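 Vehicle-treated cultures provide the reference for the growth inhibition reported for compound-exposed, repair-deficient yeast.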
Assay [2] can be described thus: NCI Yeast Anticancer Drug Screen. Data for the mec2-1 strain (AID 157). To be noted: S. cerevisiae mec2-1 strain, hits give high values. The essentials:
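Vehicle-treated cultures served as reference for growth inhibition of compound-exposed mec2-1 yeast.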

A short description of assay [3]: NCI Yeast Anticancer Drug Screen. Data for the sgs1 mgt1 strain (AID 161).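 Note: 0% = growth of cultures given vehicle only.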 To be noted: S. cerevisiae sgs1 mgt1 strain, hits give high values. The gist of the method:
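Mutant yeast exposed to compound; growth scored against vehicle-only wells.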

Assay [4] in a line: NCI Yeast Anticancer Drug Screen. Data for the cln2 rad14 strain (AID 165).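 Note: 0% = growth equal to vehicle treated cultures.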 To be noted: S. cerevisiae cln2 rad14 strain, hits give high values. The essentials: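 Each compound was tested on cln2 rad14 yeast. Inhibition of growth was calculated against vehicle-exposed controls.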
Assay [5] can be described thus: NCI Yeast Anticancer Drug Screen. Data for the bub3 strain (AID 167). To be noted: S. cerevisiae bub3 mutant strain, hits give high values. The essentials:
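Mutant yeast screening strain plus compound; vehicle-treated cultures serve as the 0% inhibition reference.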

The nature of assay [6]: NCI Yeast Anticancer Drug Screen. Data for the mlh1 rad18 strain (AID 175). To be noted: S. cerevisiae mlh1 rad18 strain growth inhibition, hits give high values. The essentials: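 Vehicle-treated cultures served as the reference for growth inhibition in a yeast strain carrying DNA damage repair alterations exposed to each compound.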
[7] abbreviates: at 5.0 µM (retest, dose inferred, filed as 0.5).
The mark [8] stands for this setting: at 50.0 µM (retest, dose inferred, filed as 5.0).

About 79,000 compounds went through this panel and 15% of them were active in at least one assay; those are over-represented in the sample as a whole. Unmarked numbers belong to inactive results. Active and inactive are the calls of the source. Cut-off read from the data, not from the text of the source: active = growth inhibition above about 70%; inactive = the rest.

`CCCCCC(Cn1ccnc1)c1ccc(Cl)cc1Cl` (configuration not stated): the growth inhibition is 72% (active) in assay [1] (setting [7]); 95% (active) in assay [1] (setting [8]); 99.5% (active) in assay [1] (at 50.0 µM); 50% in assay [2] (setting [7]); 94% (active) in assay [2] (setting [8]); 99% (active) in assay [2] (at 50.0 µM). Further, the growth inhibition is 69% in assay [3] (setting [7]); 97% (active) in assay [3] (setting [8]); 99.4% (active) in assay [3] (at 50.0 µM); 72% (active) in assay [4] (setting [7]); 98% (active) in assay [4] (setting [8]); 99.7% (active) in assay [4] (at 50.0 µM). Moreover, the growth inhibition is 72% (active) in assay [5] (setting [7]); 99% (active) in assay [5] (setting [8]); 99.8% (active) in assay [5] (at 50.0 µM); 72% (active) in assay [6] (setting [7]); 100% (active) in assay [6] (setting [8]); 99.6% (active) in assay [6] (at 50.0 µM).
Take `Cc1cccc2cc3ccccc3c[n+]12`: the growth inhibition in assay [1] (setting [7]) was 5%; in assay [1] (setting [8]) it was 63%; in assay [1] (at 50.0 µM), 89.9% (active); in assay [2] (setting [7]) it was 6%; in assay [2] (setting [8]), 49%; in assay [2] (at 50.0 µM), 84% (active). Moreover, the growth inhibition in assay [3] (setting [7]) was -12%; in assay [3] (setting [8]), 79% (active); in assay [3] (at 50.0 µM) it was 97.3% (active); in assay [4] (setting [7]), 2%; in assay [4] (setting [8]) it was 73% (active); in assay [4] (at 50.0 µM), 62.2%. Moreover, the growth inhibition in assay [5] (setting [7]) was -1%; in assay [5] (setting [8]) it was 57%; in assay [5] (at 50.0 µM), 54.2%; in assay [6] (setting [7]), 14%; in assay [6] (setting [8]), 89% (active); in assay [6] (at 50.0 µM), 91% (active).
For `CC/C(=C\c1ccc(Cl)cc1)[N+](=O)[O-]`, the growth inhibition is 34% in assay [1] (setting [7]); 99% (active) in assay [1] (setting [8]); 13.1% in assay [1] (at 50.0 µM); 12% in assay [2] (setting [7]); 99% (active) in assay [2] (setting [8]); -3.1% in assay [2] (at 50.0 µM). In addition, the growth inhibition in assay [3] (setting [7]) is 14%; in assay [3] (setting [8]), 99% (active); in assay [3] (at 50.0 µM), 53.1%; in assay [4] (setting [7]), 7%; in assay [4] (setting [8]) it was 99% (active); in assay [4] (at 50.0 µM) it was -5.45%. Besides, the growth inhibition was 25% in assay [5] (setting [7]); 99% (active) in assay [5] (setting [8]); 4.95% in assay [5] (at 50.0 µM); 13% in assay [6] (setting [7]); 99% (active) in assay [6] (setting [8]); 8.15% in assay [6] (at 50.0 µM).
Regarding `C1CN([PH+](N2CC2)N2CC2)CCO1.C1CN([PH+](N2CC2)N2CC2)CCO1.[I][Pt][I]`, the growth inhibition in assay [1] (setting [7]) is 0%; in assay [1] (setting [8]), 9%; in assay [1] (at 50.0 µM), 36.8%; in assay [2] (setting [7]) it was 2%; in assay [2] (setting [8]) it was 5%; in assay [2] (at 50.0 µM), 23.7%. Also, the growth inhibition in assay [3] (setting [7]) is 1%; in assay [3] (setting [8]) it was 5%; in assay [3] (at 50.0 µM), 52.2%; in assay [4] (setting [7]) it was 4%; in assay [4] (setting [8]), 1%; in assay [4] (at 50.0 µM), 17.9%. Further, the growth inhibition is 1% in assay [5] (setting [7]); 15% in assay [5] (setting [8]); 96.5% (active) in assay [5] (at 50.0 µM); 1% in assay [6] (setting [7]); 7% in assay [6] (setting [8]); 6.4% in assay [6] (at 50.0 µM).
In the case of `CNC1=C(C)C(=O)C2=C(C1=O)C(COC(N)=O)C1(O)C3C(CN21)N3C` (configuration not stated), the growth inhibition was 13% in assay [1] (setting [7]); 83% (active) in assay [1] (setting [8]); 72% (active) in assay [1] (at 50.0 µM); 20% in assay [2] (setting [7]); 90% (active) in assay [2] (setting [8]); 74.9% (active) in assay [2] (at 50.0 µM). The growth inhibition in assay [3] (setting [7]) was 19%; in assay [3] (setting [8]) it was 78% (active); in assay [3] (at 50.0 µM), 69.8%; in assay [4] (setting [7]), 9%; in assay [4] (setting [8]) it was 84% (active); in assay [4] (at 50.0 µM), 61.4%. Further, the growth inhibition was 3% in assay [5] (setting [7]); 59% in assay [5] (setting [8]); 52.2% in assay [5] (at 50.0 µM); 47% in assay [6] (setting [7]); 95% (active) in assay [6] (setting [8]); 83% (active) in assay [6] (at 50.0 µM).
Turning to `CC1CN1C1=C(F)C(=O)C(N2CC2C)=C(F)C1=O` (configuration not stated), the growth inhibition in assay [1] (setting [7]) is 98% (active); in assay [1] (setting [8]), 99% (active); in assay [1] (at 50.0 µM) it was 90.8% (active); in assay [2] (setting [7]) it was 100% (active); in assay [2] (setting [8]), 99% (active); in assay [2] (at 50.0 µM) it was 94% (active). The growth inhibition in assay [3] (setting [7]) was 99% (active); in assay [3] (setting [8]), 99% (active); in assay [3] (at 50.0 µM), 91% (active); in assay [4] (setting [7]), 99% (active); in assay [4] (setting [8]), 99% (active); in assay [4] (at 50.0 µM), 91% (active). Besides, the growth inhibition in assay [5] (setting [7]) is 99% (active); in assay [5] (setting [8]), 99% (active); in assay [5] (at 50.0 µM), 92.5% (active); in assay [6] (setting [7]), 99% (active); in assay [6] (setting [8]) it was 99% (active); in assay [6] (at 50.0 µM), 91.5% (active).
Take `O=C(N/N=C/c1cc(Cl)cc(Cl)c1[O-])c1ccccc1O.O=C(N/N=C/c1cc(Cl)cc(Cl)c1[O-])c1ccccc1O.[Zn+2]`: the growth inhibition in assay [1] (setting [7]) was 93% (active); in assay [1] (setting [8]), 63%; in assay [1] (at 50.0 µM), 94.5% (active); in assay [2] (setting [7]), 97% (active); in assay [2] (setting [8]), 64%; in assay [2] (at 50.0 µM), 91.8% (active). In addition, the growth inhibition in assay [3] (setting [7]) is 96% (active); in assay [3] (setting [8]), 72% (active); in assay [3] (at 50.0 µM), 93% (active); in assay [4] (setting [7]), 92% (active); in assay [4] (setting [8]), 50%; in assay [4] (at 50.0 µM), 91.8% (active). Besides, the growth inhibition in assay [5] (setting [7]) is 95% (active); in assay [5] (setting [8]) it was 62%; in assay [5] (at 50.0 µM) it was 92.7% (active); in assay [6] (setting [7]) it was 95% (active); in assay [6] (setting [8]) it was 64%; in assay [6] (at 50.0 µM), 95.1% (active).
As for `Nc1ncc(CCCCc2ccc(NC(=O)Nc3ccc(S(=O)(=O)F)cc3)cc2)c(N)n1`, the growth inhibition is -1% in assay [1] (setting [7]); 60% in assay [1] (setting [8]); 98.5% (active) in assay [1] (at 50.0 µM); -15% in assay [2] (setting [7]); 60% in assay [2] (setting [8]); 99.5% (active) in assay [2] (at 50.0 µM). The growth inhibition is -17% in assay [3] (setting [7]); 75% (active) in assay [3] (setting [8]); 99.2% (active) in assay [3] (at 50.0 µM); -8% in assay [4] (setting [7]); 57% in assay [4] (setting [8]); 92.8% (active) in assay [4] (at 50.0 µM). Further, the growth inhibition in assay [5] (setting [7]) was -4%; in assay [5] (setting [8]) it was 48%; in assay [5] (at 50.0 µM), 98.8% (active); in assay [6] (setting [7]) it was 4%; in assay [6] (setting [8]) it was 84% (active); in assay [6] (at 50.0 µM) it was 99.2% (active).
Regarding `CC(=O)OC1C(O)C(C)OC(OC2C(OC(=O)C3CCC4C(C3)OC3(CC(OC(=O)/C=C/c5ccccc5)C(C)CO3)C43CO3)OC(C)C(O)C2OC(C)=O)C1O` (configuration not stated), the growth inhibition in assay [1] (setting [7]) was -20%; in assay [1] (setting [8]) it was 96% (active); in assay [1] (at 50.0 µM), 91% (active); in assay [2] (setting [7]), 10%; in assay [2] (setting [8]), 98% (active); in assay [2] (at 50.0 µM) it was 92.7% (active). Also, the growth inhibition was -5% in assay [3] (setting [7]); 95% (active) in assay [3] (setting [8]); 93% (active) in assay [3] (at 50.0 µM); 24% in assay [4] (setting [7]); 96% (active) in assay [4] (setting [8]); 90.1% (active) in assay [4] (at 50.0 µM). In addition, the growth inhibition is 6% in assay [5] (setting [7]); 98% (active) in assay [5] (setting [8]); 92.2% (active) in assay [5] (at 50.0 µM); -1% in assay [6] (setting [7]); 97% (active) in assay [6] (setting [8]); 91.6% (active) in assay [6] (at 50.0 µM).

Values taken from PubChem BioAssay (NCI).
